From PubChem BioAssay AID431 (Sanford-Burnham Center for Chemical Genomics, 2006)
Screen size: about 63,000 compounds; about 1,100 (1.7%) were called active. The sample holds actives, similar compounds and a random draw of the others, so the mix is not that of the screen. Results with a measured potency or affinity are listed apart. Unmarked numbers belong to inactive results.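 Rule for the calls: active = compounds whose percent cytotoxicity in the single-dose primary screen, scaled between solvent and toxic-drug controls, exceeds 50; inactive = the rest.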

Assay: viability loss of HPDE-C7K cells – cell-based, fluorescence, HTS, primary screen (AID 431);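 note: 0% = DMSO solvent wells and 100% = doxorubicin-treated wells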
Settings: HPDE-C7K KRASV12 cells, Alamar Blue viability, 48 h; at 10 µM; stronger effect = higher value

Row | Structure (SMILES) | cytotoxicity
1 | CCCn1c(NC(=O)c2ccccc2)nc2ccccc21 | -14.1%
2 | Cc1cc(C)nc(N2CCC(C(=O)NC3CCCCCC3)CC2)n1 | -1.8%
3 | Cc1nn(-c2nc3ccccc3s2)c(N)c1-c1ccccc1 | 5.2%
4 | CCCOC(=O)C1=C(C)NC2=C(C(=O)C(C(=O)OC)C(C)C2)C1c1ccc(N(CC)CC)cc1 (stereo unspecified) | -15.1%
5 | COc1cc(-c2nnc(-c3ccc(S(=O)(=O)c4ccccc4)cc3)o2)cc(OC)c1OC | -1.1%
6 | CCCNc1cc(=O)n(C)c(=O)n1C | 9.9%
7 | CCN(CC)C(=O)c1sc(NC(=O)Cc2cccs2)c(C#N)c1C | -10.4%
8 | Cc1nnc2n1N=CC=C(C(C)(C)C)S2 | -17.2%
9 | COc1ccc(C(=O)N2CCN(c3cccc(Cl)c3)CC2)c(OC)c1 | 50.5% (active)
10 | CCOC(=O)c1c(C)[nH]c(C)c1-c1ccccc1OC | -2.6%
11 | CCOCCOC(=O)c1[nH]c2c(c1C)C(=O)CC(c1ccc(N(C)C)cc1)C2 (stereo unspecified) | 5.2%
12 | CCOc1ccc(N(CC(=O)NC2CCCC2)S(=O)(=O)c2c(C)noc2C)cc1 | 4.7%
13 | O=C(c1ccccc1)c1ccc(OCC(O)CN2CCOCC2)cc1 (stereo unspecified) | 10.8%
14 | O=C1CC(N2CCN(c3nc4ccccc4s3)CC2)C(=O)N1Cc1cccs1 (stereo unspecified) | 5.6%
15 | CCN(CC)c1ccc(NC(=O)c2cccc(OC)c2)c(C)c1 | 55.4% (active)
16 | CCn1c(COc2ccccc2)nnc1SCC(=O)C(C)(C)C | 16.4%
17 | CSCCC(NC(=O)c1ccco1)C(=O)OC(C)C(=O)NC(=O)NC1CCCCC1 (stereo unspecified) | -4.2%
18 | CCn1cc(C(=O)N=c2sc3ccccc3n2C)c(=O)c2ccc(C)nc21 | -2%
19 | O=C(Nc1ccc(N2CCOCC2)c(Cl)c1)c1c(F)c(F)c(F)c(F)c1F | 64.4% (active)
20 | CCOC(=O)Cn1c(=O)oc2cc(S(=O)(=O)Nc3cc(Cl)ccc3OC)ccc21 | 0.7%
21 | Oc1ccc(CN2CCN(Cc3ccccc3)CC2)c2cccnc12 | 6.1%
22 | Cc1ccc(-c2nnc(N3CCN(S(C)(=O)=O)CC3)c3ccccc23)cc1 | -3.8%
23 | COc1ccccc1-n1nnnc1SCc1ccccc1 | -10.6%
24 | CCOc1ccc(NC(=O)CSc2nnc(C)n2CCCOC)cc1 | -3.5%

Row | Structure (SMILES) | cytotoxicity
25 | COc1cc2nc(N3CCN(C(=O)C4COc5ccccc5O4)CC3)nc(N)c2cc1OC (stereo unspecified) | 43.4%
26 | O=C(c1ccco1)N1CCN(c2ncnc3c2[nH]c2ccccc23)CC1 | 21.1%
27 | CCN1CCN(c2ncc(C(=O)Nc3cc(Cl)c(OC)cc3OC)c3ccccc23)CC1 | 11.7%
28 | Cc1ccc(C)c(C(=O)CSc2nnnn2-c2cccnc2)c1 | 0.6%
29 | COC(=O)c1ccc2c(=O)n(CCCCCC(=O)NCc3ccccn3)c(=O)[nH]c2c1 | 2.9%
30 | COc1ccccc1C(=O)N1CCN(c2cccc(Cl)c2)CC1 | 31.3%
31 | O=C(O)c1ccc(CSc2n[nH]c(-c3ccco3)n2)cc1 | -2.9%
32 | CC(C)(C)OC(=O)N1CCC[C@H]1C(=O)NCC1CCC(C(=O)O)CC1 (stereo partly specified) | 7.4%
33 | CC1=C(C(=O)Nc2ccccc2)C(c2ccco2)C(C#N)=C(SCc2ccccc2)N1 (stereo unspecified) | 57.7% (active)
34 | CCOC(=O)Cn1c(CN2CC(C)OC(C)C2)nc2c1c(=O)n(C)c(=O)n2C (stereo unspecified) | -2.5%
35 | CC1CCN(CC(O)COc2ccc(F)cc2)CC1 (stereo unspecified) | -1.9%
36 | CCOC(=O)c1sc2nc(N3CCCC3)c3c(c2c1N)CC(C)(C)OC3 | -3%
37 | COc1ccc(C(C(=O)OC(C)CN(C)C)c2ccccc2)cc1 (stereo unspecified) | -8.5%
38 | O=C(Cc1cccs1)NCc1ccco1 | 6.7%
39 | CCOc1ccc(S(=O)(=O)Nc2cc(OC)ccc2OC)cc1 | 75.9% (active)
40 | O=S(=O)(c1ccc(-c2ccccc2)cc1)N1CCOCC1 | 3.5%
41 | CC(C)(C)NC(=O)C1N(c2cccnc2)C(=O)C2C(C(=O)Nc3ccccc3)C3(C)C=CC21O3 (stereo unspecified) | -15.4%
42 | Cc1ccc(NC(=O)c2nnn(-c3cc(C)cc(C)c3)c2N)cc1 | 51.9% (active)
43 | CC1(C)Cc2ccccc2-c2nnc(SCC(=O)Nc3ccc4c(c3)OCO4)n21 | 4.9%
44 | O=c1oc2cc(O)ccc2c2c1CCCC2 | 30.5%
45 | COCCOC(=O)c1[nH]c2c(c1C)C(=O)CC(c1ccccc1)C2 (stereo unspecified) | 71.5% (active)
46 | O=C(O)c1ccc(CS(=O)(=O)c2cccc(C(F)(F)F)c2)o1 | 0.8%
47 | CCOC(=O)c1c(NC(=O)CSc2n[nH]c(N)n2)sc(CC)c1C | 0%
48 | COc1ccccc1-c1nnc2sc(-c3cc4ccccc4o3)nn12 | 61.8% (active)

Row | Structure (SMILES) | cytotoxicity
49 | CCS(=O)(=O)CCSc1nc2ccccc2s1 | -6%
50 | O=C(Nc1ccccc1C(=O)N1CCN(Cc2ccccc2)CC1)c1ccccn1 | 8.7%
51 | Cc1ccc(Cl)c(Nc2ccccc2C(=O)O)c1Cl | 67.9% (active)
52 | O=C(Oc1ccc2c(c1)OCO2)c1ccncc1 | 12.7%
53 | Cc1ccc(Nc2nc(N3CCOCC3)c3ccccc3n2)cc1 | 28.7%
54 | CCOc1ccc(C(=O)N2CCN(c3ccccc3)CC2)cc1OCC | -18%
55 | Cc1sc2nc(SCC(=O)c3cc(C)n(CC4CCCO4)c3C)n(C(C)C)c(=O)c2c1C (stereo unspecified) | 22.2%
56 | CCN1CCN(c2ccc(NC(=O)c3cccc4ncccc34)cc2)CC1 | -12.5%
57 | CCOC(=O)C(C)Sc1nc(-c2cccs2)ccc1C#N (stereo unspecified) | 59.5% (active)
58 | COc1cccc(C2=NOC(C(=O)NC(C)(C)C)C2)c1 (stereo unspecified) | 0.2%
59 | Cn1c(NCc2ccccc2)nc2c1c(=O)n(Cc1ccccc1)c(=O)n2C | -0.5%
60 | CC(Oc1ccc(Cl)cc1Cl)C(=O)NCCCn1ccnc1 (stereo unspecified) | 2.8%
61 | CCCCOC(=O)CSc1nc(N)c(C#N)c(-c2ccc(OCC)cc2)c1C#N | 17%
62 | O=C(CSc1nc2ccccc2c(=O)n1Cc1ccco1)NCc1ccco1 | -11.8%
63 | CN(CC(=O)N1CCc2ccccc21)S(=O)(=O)c1ccc(Cl)cc1 | 1.1%
64 | CCC(=O)c1ccc(O)cc1 | -12%
65 | O=C1CC(O)(C(F)F)Oc2ccc3ccccc3c21 (stereo unspecified) | -1.2%
66 | CC(C)(C)c1cc(NC(=O)c2cccnc2)no1 | -7.8%
67 | CCOC(=O)c1c(C)c(C(=O)N2CCCCCC2)c(C)n1CC | -2.8%
68 | Cc1nnc2sc(-c3cc4ccccc4o3)nn12 | 8.5%
69 | CCOc1ccc(C)cc1S(=O)(=O)N1CCCCC1 | 7.7%
70 | Cc1sc2ncnc(SCc3ccco3)c2c1C | -15.5%
71 | CC1CC(C)CN(Cc2nc(N)nc(Nc3ccc4ccccc4c3)n2)C1 (stereo unspecified) | 58.4% (active)
72 | CCn1c(Sc2nc(C)nc3scc(-c4cccs4)c23)n[nH]c1=O | -16.8%

Row | Structure (SMILES) | cytotoxicity
73 | COc1cc(C2C3C(=O)N(c4ccc(F)cc4)C(=O)C3ON2c2ccccc2)ccc1O (stereo unspecified) | -1.5%
74 | CNC(=O)c1cc(S(=O)(=O)N(C)C)ccc1Cl | 2.1%
75 | COc1cccc(N2CCN(c3ncnc4c3[nH]c3ccc(F)cc34)CC2C)c1 (stereo unspecified) | 121% (active)
76 | N=c1c2c(-c3ccccc3)c(-c3ccccc3)n(Cc3ccco3)c2ncn1CCN1CCOCC1 | 32.6%
77 | CCOc1ccc(C2C=C(c3ccc(C)cc3)Nc3nnnn32)cc1 (stereo unspecified) | -11%
78 | COc1cc2c(=O)n(Cc3ccccc3)c(=O)n(CC(=O)C(C)(C)C)c2cc1OC | -1.3%
79 | O=c1oc(-c2cccs2)nc2sc3c(c12)CCC3 | 33%
80 | COc1ccc(S(=O)(=O)N(C)CC(=O)N2CCC(C)CC2)cc1Cl | 9.5%
81 | CSC1=C(C#N)C2(CCCC2)C(C#N)=C(N)N1 | 30.6%
82 | CCOc1ccccc1NC(=O)CN(c1ccc(C)cc1)S(=O)(=O)c1c(C)noc1C | -7.2%
83 | CC(C)Cn1c(CN2CCN(c3ccccc3F)CC2)nc2c1c(=O)[nH]c(=O)n2C | -9.3%
84 | O=C(Cn1ncc2c1-c1ccccc1OC2)N(Cc1ccco1)C1CCCCC1 | 2.4%
85 | O=C1c2ccccc2-c2onc3ccc(NCCCn4ccnc4)c1c23 | 27.5%
86 | CC1=CC(C)C2C(=O)N(CCC[N+](C)(C)C)C(=O)C2C1 (stereo unspecified) | 14.9%
87 | CC1CC(C)CN(S(=O)(=O)c2ccc3c(c2)oc(=O)n3CC(=O)N2CCOCC2)C1 (stereo unspecified) | 2.5%
88 | O=C(Nc1ccc2c(c1)nc1n2CCN(C2CCCCC2)C1)c1ccco1 | -30.2%
89 | CCN(CC)c1ccc2c(c1)OC(N)=C(C#N)C2c1cccnc1 (stereo unspecified) | 70.8% (active)
90 | O=C(Nc1ccc(Cl)cc1)NC1CCS(=O)(=O)C1 (stereo unspecified) | -15%
91 | CCNC(=O)N1C(=O)C2(OCCO2)c2ccccc21 | -11.6%
92 | COCCNC(=O)c1cc(-c2ccc(Cl)c(Cl)c2)on1 | -9.5%
93 | CC(C)Sc1nc(NCc2ccco2)c2c3c(sc2n1)COC(C)(C)C3 | 68.5% (active)
94 | Cc1ccc(Nc2nc(N)nc(CN3CCN(Cc4ccc5c(c4)OCO5)CC3)n2)c(C)c1 | -5.2%
95 | O=C(CSc1c2c(nc3ccc(Cl)cc13)CCCC2)N1CCN(C(=O)c2ccco2)CC1 | 105% (active)
96 | CC(C)Cc1cc(C(=O)O)n[nH]1 | 9.9%
